{"source": "PubChem BioAssay (Tox21)", "note": "Records with an inconclusive call do not appear. Calls of active or inactive are those of the source. The call rests on the fitted dose curve. On the % scale 0 is the no-effect control and ±100 the full control effect; potency means the concentration at half of the fitted maximal effect.", "data": [{"experiment": "qHTS assay to identify small molecule antagonists of the sonic hedgehog signaling (Shh) pathway (AID 1259369); further: nearly all actives have a fitted effect of over 45% in size", "conditions": "NIH/3T3 Gli1-Luc reporter, Shh antagonist, luminescence 24 h; series mostly up to 92.4 µM; activity change, negative = inhibition: at the top concentration", "from_the_text": "U.S. Tox21 Program National Center for Advancing Translational Sciences [NCATS] NIH Chemical Genomics Center [NCGC] U.S. Environmental Protection Agency [EPA] National Institutes of Environmental Health Sciences [NIEHS] National Toxicology Program [NTP] U.S. Food and Drug Administration [FDA] Tox21 Assay Overview: The sonic hedgehog (Shh) pathway is essential for normal embryonic development. Dysregulation of the Shh pathway can cause severe developmental defects in organs. Therefore chemicals that interfere with the pathway are potential developmental toxicants. A cell line designated 3T3Gli1-Luc (DMB/OARSA/CFSAN/FDA, Laurel, MD), a NIH/3T3 derived clone containing stably integrated Gli1-Luc reporter is used to detect chemical interference of the Shh pathway, by changes in the expression of the firefly Luc gene under the control of the Gli1 transcriptional response element. This cell line was used to screen Tox21 libraries for identifying and prioritizing the potential developmental toxicants that interfere Shh pathway. Conditioned medium-stimulated mode was used to screen for chemicals inhibiting Shh signaling.\nTox21 Assay Protocol Summary: 3T3 Gli1-Luc cells were dispensed at 2,000 per well in 5uL of culture medium into white solid bottom 1536-well plates (Greiner Bio-One, Monroe, NC) using a Multidrop Combi (Thermo Scientific, Waltham, MA) dispenser. The assay plates were incubated at 37 C and 5% CO2 for 4hr, and then 23nL of compounds dissolved in DMSO and positive control were transferred using a Pintool station (Wako, San Diego, CA). The compound transfer was followed by the addition of 1ul conditioned medium or assay buffer using two separate tips of Flying Reagent Dispenser (FRD, Aurora Discovery, San Diego, CA). The assay plates were incubated at 37C and 5% CO2 for 24hr. For luciferase read, 4uL of Amplite Luciferase reporter gene assay reagent (AAT Bioquest, Inc. Sunnyvale, CA) was added to each well of the assay plates using FRD and incubated at room temperature for 30min. The luminescence signal was measured using a ViewLux plate reader (Perkin Elmer, Shelton, CT).", "values": [{"smiles": "O=C(Nc1ccc(Cl)c(Cl)c1)c1cc(Cl)cc(Cl)c1O", "Potency": "3.86 µM (active)"}, {"smiles": "[O]=[Zr]", "activity change, negative = inhibition": "-1.43% (inactive)"}, {"smiles": "NC1(c2ccc(-c3nc4ccn5c(=O)[nH]nc5c4cc3-c3ccccc3)cc2)CCC1", "Potency": "0.0944 µM (active)"}, {"smiles": "CCCCCCC(C)OC(=O)COc1nc(F)c(Cl)c(N)c1Cl", "note": "(stereo not given)", "activity change, negative = inhibition": "-8.67% (inactive)"}, {"smiles": "O=Cc1ccc(F)cc1", "activity change, negative = inhibition": "0% (inactive)"}, {"smiles": "CC(C)=C1CC[C@@H](C)CC1=O", "activity change, negative = inhibition": "0.564% (inactive)"}, {"smiles": "CN1CN(C)CN(C)C1", "activity change, negative = inhibition": "13.4% (inactive)"}, {"smiles": "C=CC(=O)OCC(O)COc1ccccc1", "note": "(stereo not given)", "activity change, negative = inhibition": "0% (inactive)"}, {"smiles": "CC(=O)O[C@@H]1C[C@@H]2CC[C@@]1(C)C2(C)C", "activity change, negative = inhibition": "4.76% (inactive)"}, {"smiles": "CCc1cccc(CC)c1NC(=O)C(=O)O", "activity change, negative = inhibition": "18.8% (inactive)"}, {"smiles": "c1ccc2c(c1)CCC2", "activity change, negative = inhibition": "1.13% (inactive)"}, {"smiles": "Clc1ccccc1CN1CCc2sccc2C1", "activity change, negative = inhibition": "-4.13% [at 42.5 µM] (inactive)"}, {"smiles": "Cc1cn[nH]c1", "activity change, negative = inhibition": "28% [at 42.5 µM] (inactive)"}, {"smiles": "Clc1nc2ccccc2s1", "activity change, negative = inhibition": "3.71% (inactive)"}, {"smiles": "CCCCNc1c(C(=O)OCC)c(C)nc2c1cnn2CC", "Potency": "0.0422 µM (active)"}, {"smiles": "CCCCOCC", "activity change, negative = inhibition": "0.0024% (inactive)"}, {"smiles": "CCOC(=O)CN", "activity change, negative = inhibition": "-1.36% (inactive)"}, {"smiles": "CN1CCN(C2Cc3ccccc3Sc3ccc(Cl)cc32)CC1", "note": "(stereo not given)", "Potency": "6.68 µM (active)"}, {"smiles": "CCN1CCN(c2cc(-c3ccc(F)cc3)c3c(n2)CCCCCC3)CC1", "activity change, negative = inhibition": "15.3% [at 19 µM] (inactive)"}, {"smiles": "CCC1CCCCC1", "activity change, negative = inhibition": "7.54% (inactive)"}, {"smiles": "CC(CN(C)C)CN1c2ccccc2CCc2ccccc21", "note": "(stereo not given)", "Potency": "2.37 µM (active)"}, {"smiles": "ClC/C=C\\CCl", "activity change, negative = inhibition": "-1.15% (inactive)"}, {"smiles": "CC1=CCC(=O)O1", "activity change, negative = inhibition": "5.48% (inactive)"}, {"smiles": "CCN(CC)c1ccc(N)cc1", "Potency": "4.99 µM (active)"}, {"smiles": "NCCCC(O)(P(=O)(O)O)P(=O)(O)O", "activity change, negative = inhibition": "2.15% [at 42.5 µM] (inactive)"}, {"smiles": "CCOC(=O)COc1ccc(C)cc1", "activity change, negative = inhibition": "-10.2% (inactive)"}, {"smiles": "O=C(O)CCn1c2c(c3ccccc31)C[C@H](NS(=O)(=O)c1ccc(F)cc1)CC2", "activity change, negative = inhibition": "17.7% [at 42.5 µM] (inactive)"}, {"smiles": "C=CC(=O)OCCOCC(CC)(COCCOC(=O)C=C)COCCOC(=O)C=C", "Potency": "5.67 µM (active)"}, {"smiles": "CC(C)(C)C1=CC(=O)C=C(C(C)(C)C)C1=O", "activity change, negative = inhibition": "9.38% (inactive)"}, {"smiles": "CCCCCCCOC(=O)c1ccc(O)cc1", "Potency": "43.3 µM (active)"}, {"smiles": "Cc1cc(=O)[nH]c(=O)[nH]1", "activity change, negative = inhibition": "-2.6% (inactive)"}, {"smiles": "CCCSS/C(CCO)=C(\\C)N(C=O)Cc1cnc(C)nc1N", "activity change, negative = inhibition": "-11.6% [at 42.5 µM] (inactive)"}, {"smiles": "CCC(C)c1ccccc1", "note": "(stereo not given)", "activity change, negative = inhibition": "4.16% (inactive)"}, {"smiles": "CCOCN(C(=O)CS(=O)(=O)O)c1c(C)cccc1CC", "activity change, negative = inhibition": "1.08% (inactive)"}, {"smiles": "CCCCC(CC)COC(=O)c1ccc(O)cc1", "note": "(stereo not given)", "Potency": "43.3 µM (active)"}, {"smiles": "CCN(CC)CCOc1ccc(C(O)(Cc2ccc(Cl)cc2)c2ccc(C)cc2)cc1", "note": "(stereo not given)", "Potency": "5.96 µM (active)"}, {"smiles": "CC1CNCC(C)O1", "note": "(stereo not given)", "activity change, negative = inhibition": "18.6% (inactive)"}, {"smiles": "CO[C@H]1C=CO[C@@]2(C)Oc3c(C)c(O)c4c(O)c(cc(O)c4c3C2=O)NC(=O)/C(C)=C\\C=C/[C@H](C)[C@H](O)[C@@H](C)[C@@H](O)[C@@H](C)[C@H](OC(C)=O)[C@@H]1C", "Potency": "13.8 µM (active)"}, {"smiles": "CCC(C)C(=O)OC", "note": "(stereo not given)", "activity change, negative = inhibition": "14.3% (inactive)"}, {"smiles": "COC(=O)NCCC[Si](OC)(OC)OC", "activity change, negative = inhibition": "-18.6% (inactive)"}]}]}
